Columns and labels:
Assay in all cases: DAPPL (digital affinity profiling via proximity ligation, sequencing); 10 mM Tris-HCl pH 7.5, 50 mM NaCl, 1 mM DTT, 4% glycerol, room temperature, 30 min; GST-TFs on glutathione beads, 16-mer random dsDNA library, 0.1% formaldehyde crosslink after washing; high values mean tight binding
FLI1 = target: T1, FLI1 (Homo sapiens, UniProt Q01543 1-452); conditions: protein: recombinant; tags: N-terminal GST; dsDNA, one strand shown
T1 sequence: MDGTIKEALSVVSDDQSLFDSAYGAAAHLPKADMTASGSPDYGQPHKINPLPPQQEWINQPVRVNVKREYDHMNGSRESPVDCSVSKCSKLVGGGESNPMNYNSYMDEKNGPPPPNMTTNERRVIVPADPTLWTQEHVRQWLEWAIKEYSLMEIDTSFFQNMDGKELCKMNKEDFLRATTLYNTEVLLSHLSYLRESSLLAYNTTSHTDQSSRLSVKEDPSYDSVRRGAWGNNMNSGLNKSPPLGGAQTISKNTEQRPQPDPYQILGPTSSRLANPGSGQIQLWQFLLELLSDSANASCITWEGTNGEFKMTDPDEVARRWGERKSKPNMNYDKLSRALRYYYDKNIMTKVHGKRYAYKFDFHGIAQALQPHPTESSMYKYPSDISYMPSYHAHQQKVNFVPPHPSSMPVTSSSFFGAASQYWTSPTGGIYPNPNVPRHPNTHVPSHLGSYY
In short: (§1)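 A tag-only sample was pooled with DNA-barcoded human transcription factors that had been expressed in yeast as GST fusions and captured on glutathione beads. The pools were incubated for 30 min at room temperature with 200 nmole of a random double-stranded 16-mer DNA library in Tris/NaCl/DTT/glycerol buffer, then washed, crosslinked with 0.1% formaldehyde, proximity-ligated (BsaI/T4 ligase, 1 h, 37 °C), PCR-amplified and sequenced on an Illumina NextSeq500. Binding signal is each hexamer's read frequency for a factor divided by its frequency for the tag-only sample.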

ELK1 = target: T2, ELK1 (Homo sapiens, UniProt P19419 1-428); conditions: protein: recombinant; tags: N-terminal GST; dsDNA, one strand shown
T2 sequence: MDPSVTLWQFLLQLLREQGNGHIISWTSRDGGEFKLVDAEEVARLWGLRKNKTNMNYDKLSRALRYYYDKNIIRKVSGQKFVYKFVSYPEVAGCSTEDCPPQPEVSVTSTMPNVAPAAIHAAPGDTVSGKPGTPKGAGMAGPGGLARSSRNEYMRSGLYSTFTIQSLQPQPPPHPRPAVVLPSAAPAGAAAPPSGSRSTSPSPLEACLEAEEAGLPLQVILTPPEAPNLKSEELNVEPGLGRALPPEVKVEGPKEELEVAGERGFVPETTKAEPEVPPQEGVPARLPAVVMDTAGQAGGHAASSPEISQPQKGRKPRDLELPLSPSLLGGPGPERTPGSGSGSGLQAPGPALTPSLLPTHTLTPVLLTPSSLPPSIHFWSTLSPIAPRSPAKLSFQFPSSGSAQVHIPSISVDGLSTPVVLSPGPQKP
In short: as §1

GABPA = target: T3, GABPA (Homo sapiens, UniProt Q06546 1-454); conditions: protein: recombinant; tags: N-terminal GST; dsDNA, one strand shown
T3 sequence: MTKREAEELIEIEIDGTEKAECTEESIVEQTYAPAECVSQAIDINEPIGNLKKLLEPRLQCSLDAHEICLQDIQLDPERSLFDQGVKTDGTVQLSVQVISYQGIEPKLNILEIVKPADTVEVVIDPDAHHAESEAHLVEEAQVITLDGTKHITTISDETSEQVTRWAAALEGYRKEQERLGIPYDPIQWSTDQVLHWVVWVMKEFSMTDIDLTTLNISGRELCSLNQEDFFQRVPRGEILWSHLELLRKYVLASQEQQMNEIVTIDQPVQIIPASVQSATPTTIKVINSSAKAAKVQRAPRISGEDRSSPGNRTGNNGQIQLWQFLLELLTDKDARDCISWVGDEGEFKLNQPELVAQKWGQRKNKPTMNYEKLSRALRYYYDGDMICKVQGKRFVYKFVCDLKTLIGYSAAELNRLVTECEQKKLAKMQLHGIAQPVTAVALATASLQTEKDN
In short: as §1

ERG = target: T4, ERG (Homo sapiens, UniProt P11308 1-479); conditions: protein: recombinant; tags: N-terminal GST; dsDNA, one strand shown
T4 sequence: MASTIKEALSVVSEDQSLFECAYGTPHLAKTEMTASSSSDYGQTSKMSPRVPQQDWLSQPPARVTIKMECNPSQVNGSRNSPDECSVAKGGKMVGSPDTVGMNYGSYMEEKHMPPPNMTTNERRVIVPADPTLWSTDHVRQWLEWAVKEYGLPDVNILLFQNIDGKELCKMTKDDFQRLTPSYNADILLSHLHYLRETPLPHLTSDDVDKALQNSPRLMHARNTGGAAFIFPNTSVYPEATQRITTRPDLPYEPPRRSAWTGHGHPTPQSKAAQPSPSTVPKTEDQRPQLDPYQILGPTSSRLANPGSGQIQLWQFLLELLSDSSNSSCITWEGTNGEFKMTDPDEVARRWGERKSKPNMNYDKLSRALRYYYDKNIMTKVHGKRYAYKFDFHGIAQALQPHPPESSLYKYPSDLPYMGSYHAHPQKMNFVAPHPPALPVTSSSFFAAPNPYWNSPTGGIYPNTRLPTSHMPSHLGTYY
In short: as §1

ELF1 = ELF1 (Homo sapiens, UniProt P32519 1-619); conditions: protein: recombinant; tags: N-terminal GST; dsDNA, one strand shown
Chain of ELF1 (P32519 whole entry): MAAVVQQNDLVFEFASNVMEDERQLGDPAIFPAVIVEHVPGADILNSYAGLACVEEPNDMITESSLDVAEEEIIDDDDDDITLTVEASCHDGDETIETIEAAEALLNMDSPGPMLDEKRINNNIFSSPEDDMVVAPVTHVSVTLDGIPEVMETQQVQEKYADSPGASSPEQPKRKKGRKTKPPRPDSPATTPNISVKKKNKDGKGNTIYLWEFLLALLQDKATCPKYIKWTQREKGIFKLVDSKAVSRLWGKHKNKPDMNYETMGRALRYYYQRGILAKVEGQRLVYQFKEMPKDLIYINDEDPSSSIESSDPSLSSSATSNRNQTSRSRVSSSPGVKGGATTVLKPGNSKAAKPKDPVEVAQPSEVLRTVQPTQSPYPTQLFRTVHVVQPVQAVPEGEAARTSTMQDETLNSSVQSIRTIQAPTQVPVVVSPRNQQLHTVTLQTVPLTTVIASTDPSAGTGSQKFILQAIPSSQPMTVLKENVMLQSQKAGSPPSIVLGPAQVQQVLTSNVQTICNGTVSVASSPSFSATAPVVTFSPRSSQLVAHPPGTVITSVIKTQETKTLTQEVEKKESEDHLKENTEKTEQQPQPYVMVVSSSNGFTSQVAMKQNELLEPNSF
In short: as §1

EHF = target: T5, EHF (Homo sapiens, UniProt Q9NZC4 1-300); conditions: protein: recombinant; tags: N-terminal GST; dsDNA, one strand shown
T5 sequence: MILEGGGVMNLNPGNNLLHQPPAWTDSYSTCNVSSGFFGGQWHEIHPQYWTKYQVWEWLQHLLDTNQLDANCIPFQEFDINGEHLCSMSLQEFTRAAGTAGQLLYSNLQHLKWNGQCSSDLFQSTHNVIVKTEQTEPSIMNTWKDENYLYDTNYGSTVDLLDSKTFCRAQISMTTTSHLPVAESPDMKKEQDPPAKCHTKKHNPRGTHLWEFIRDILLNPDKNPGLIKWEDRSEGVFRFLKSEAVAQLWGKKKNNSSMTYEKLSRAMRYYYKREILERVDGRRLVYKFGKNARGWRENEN
In short: as §1

SPI1 = SPI1 (Homo sapiens, UniProt P17947 1-270); conditions: protein: recombinant; tags: N-terminal GST; dsDNA, one strand shown
In short: as §1

SPIB = SPIB (Homo sapiens, UniProt Q01892 1-262); conditions: protein: recombinant; tags: N-terminal GST; dsDNA, one strand shown
Chain of SPIB (Q01892 whole entry): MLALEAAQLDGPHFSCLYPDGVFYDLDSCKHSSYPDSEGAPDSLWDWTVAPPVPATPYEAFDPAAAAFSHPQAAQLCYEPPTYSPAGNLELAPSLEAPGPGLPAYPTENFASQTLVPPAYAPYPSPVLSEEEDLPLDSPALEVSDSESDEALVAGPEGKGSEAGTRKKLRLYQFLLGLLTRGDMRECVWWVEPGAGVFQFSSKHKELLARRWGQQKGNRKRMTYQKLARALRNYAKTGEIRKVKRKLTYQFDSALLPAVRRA
In short: as §1

ELK3 = target: T6, ELK3 (Homo sapiens, UniProt P41970 1-407); conditions: protein: recombinant; tags: N-terminal GST; dsDNA, one strand shown
T6 sequence: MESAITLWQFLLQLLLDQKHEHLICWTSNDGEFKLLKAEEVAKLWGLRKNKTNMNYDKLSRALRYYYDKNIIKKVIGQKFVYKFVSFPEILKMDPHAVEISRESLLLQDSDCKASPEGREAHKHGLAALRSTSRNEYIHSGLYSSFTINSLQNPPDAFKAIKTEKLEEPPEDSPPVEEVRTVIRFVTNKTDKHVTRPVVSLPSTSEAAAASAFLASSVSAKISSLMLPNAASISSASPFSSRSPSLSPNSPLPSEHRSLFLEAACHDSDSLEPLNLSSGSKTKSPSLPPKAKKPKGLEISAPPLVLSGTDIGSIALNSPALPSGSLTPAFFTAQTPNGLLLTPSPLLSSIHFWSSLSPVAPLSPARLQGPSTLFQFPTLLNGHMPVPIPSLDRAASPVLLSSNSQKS
In short: as §1

FEV = target: T7, FEV (Homo sapiens, UniProt Q99581 1-238); conditions: protein: recombinant; tags: N-terminal GST; dsDNA, one strand shown
T7 sequence: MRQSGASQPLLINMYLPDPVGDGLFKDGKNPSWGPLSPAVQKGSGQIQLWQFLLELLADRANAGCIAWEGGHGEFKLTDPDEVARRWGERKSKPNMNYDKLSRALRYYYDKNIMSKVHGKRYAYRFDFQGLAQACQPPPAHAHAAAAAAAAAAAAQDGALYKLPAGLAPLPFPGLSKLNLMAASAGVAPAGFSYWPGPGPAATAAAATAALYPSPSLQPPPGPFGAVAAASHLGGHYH
In short: as §1

ETV5 = ETV5 (Homo sapiens, UniProt P41161 1-510); conditions: protein: recombinant; tags: N-terminal GST; dsDNA, one strand shown
Chain of ETV5 (P41161 whole entry): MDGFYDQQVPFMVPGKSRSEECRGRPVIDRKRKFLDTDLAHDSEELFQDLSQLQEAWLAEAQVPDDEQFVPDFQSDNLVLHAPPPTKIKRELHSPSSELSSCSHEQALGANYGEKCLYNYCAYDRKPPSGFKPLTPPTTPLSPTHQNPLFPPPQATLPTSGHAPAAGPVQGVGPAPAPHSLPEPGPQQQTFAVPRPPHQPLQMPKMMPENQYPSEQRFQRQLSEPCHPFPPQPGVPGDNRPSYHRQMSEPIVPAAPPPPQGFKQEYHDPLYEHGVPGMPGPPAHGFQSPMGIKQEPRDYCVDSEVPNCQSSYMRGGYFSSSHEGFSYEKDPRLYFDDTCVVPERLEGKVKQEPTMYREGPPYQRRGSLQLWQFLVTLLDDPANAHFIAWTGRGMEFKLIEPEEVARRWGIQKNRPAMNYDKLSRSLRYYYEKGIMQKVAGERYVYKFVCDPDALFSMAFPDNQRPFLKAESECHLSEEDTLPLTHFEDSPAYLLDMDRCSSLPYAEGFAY
In short: as §1

HSF1 = HSF1 (Homo sapiens, UniProt Q00613 1-529); conditions: protein: recombinant; tags: N-terminal GST; chain copies: 3; dsDNA, one strand shown
Chain of HSF1 (Q00613 whole entry): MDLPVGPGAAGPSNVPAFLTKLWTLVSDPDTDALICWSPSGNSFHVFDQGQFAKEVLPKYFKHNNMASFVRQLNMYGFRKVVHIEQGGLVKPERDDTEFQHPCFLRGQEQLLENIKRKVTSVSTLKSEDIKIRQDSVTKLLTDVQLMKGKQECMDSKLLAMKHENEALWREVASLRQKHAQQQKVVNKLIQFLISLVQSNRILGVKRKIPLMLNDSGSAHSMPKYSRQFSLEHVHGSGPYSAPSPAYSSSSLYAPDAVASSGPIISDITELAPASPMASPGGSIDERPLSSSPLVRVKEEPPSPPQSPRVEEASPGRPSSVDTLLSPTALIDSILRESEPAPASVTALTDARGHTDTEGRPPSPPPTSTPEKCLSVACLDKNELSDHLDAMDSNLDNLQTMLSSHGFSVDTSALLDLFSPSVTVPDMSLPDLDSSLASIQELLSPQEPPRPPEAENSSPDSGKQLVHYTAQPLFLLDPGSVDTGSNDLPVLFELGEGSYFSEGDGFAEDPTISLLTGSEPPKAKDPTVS
In short: as §1

ELF4 = ELF4 (Homo sapiens, UniProt Q99607 1-663); conditions: protein: recombinant; tags: N-terminal GST; dsDNA, one strand shown
Chain of ELF4 (Q99607 whole entry): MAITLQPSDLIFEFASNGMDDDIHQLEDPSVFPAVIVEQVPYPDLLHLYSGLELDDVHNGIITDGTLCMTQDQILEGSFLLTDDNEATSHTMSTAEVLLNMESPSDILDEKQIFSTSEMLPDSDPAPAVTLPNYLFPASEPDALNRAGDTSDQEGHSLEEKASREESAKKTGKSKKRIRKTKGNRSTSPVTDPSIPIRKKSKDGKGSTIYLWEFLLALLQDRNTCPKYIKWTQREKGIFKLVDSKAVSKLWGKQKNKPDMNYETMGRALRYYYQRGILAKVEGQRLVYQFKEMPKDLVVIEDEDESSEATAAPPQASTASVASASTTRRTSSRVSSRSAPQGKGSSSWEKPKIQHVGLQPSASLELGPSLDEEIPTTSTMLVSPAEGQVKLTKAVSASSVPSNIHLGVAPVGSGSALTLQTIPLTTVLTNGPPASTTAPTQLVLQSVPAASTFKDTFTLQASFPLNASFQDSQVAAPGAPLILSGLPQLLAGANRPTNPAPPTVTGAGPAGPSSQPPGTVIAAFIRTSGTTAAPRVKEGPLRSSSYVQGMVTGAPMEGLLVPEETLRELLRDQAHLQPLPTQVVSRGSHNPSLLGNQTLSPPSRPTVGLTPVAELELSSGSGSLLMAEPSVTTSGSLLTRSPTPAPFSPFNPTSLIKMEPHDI
In short: as §1

ELK4 = target: T8, ELK4 (Homo sapiens, UniProt P28324-2 1-405); conditions: protein: recombinant; tags: N-terminal GST; dsDNA, one strand shown
T8 sequence: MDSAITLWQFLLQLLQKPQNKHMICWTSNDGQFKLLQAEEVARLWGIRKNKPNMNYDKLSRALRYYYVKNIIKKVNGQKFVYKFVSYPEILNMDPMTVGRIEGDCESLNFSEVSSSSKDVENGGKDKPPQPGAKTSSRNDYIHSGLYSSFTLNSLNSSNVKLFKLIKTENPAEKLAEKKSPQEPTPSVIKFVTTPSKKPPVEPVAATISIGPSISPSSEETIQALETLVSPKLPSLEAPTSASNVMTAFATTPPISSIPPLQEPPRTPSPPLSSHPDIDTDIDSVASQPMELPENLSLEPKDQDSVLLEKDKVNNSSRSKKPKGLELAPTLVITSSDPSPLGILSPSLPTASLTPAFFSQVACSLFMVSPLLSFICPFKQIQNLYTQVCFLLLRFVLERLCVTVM
In short: as §1

ETV2 = target: T9, ETV2 (Homo sapiens, UniProt O00321 1-342); conditions: protein: recombinant; tags: N-terminal GST; dsDNA, one strand shown
T9 sequence: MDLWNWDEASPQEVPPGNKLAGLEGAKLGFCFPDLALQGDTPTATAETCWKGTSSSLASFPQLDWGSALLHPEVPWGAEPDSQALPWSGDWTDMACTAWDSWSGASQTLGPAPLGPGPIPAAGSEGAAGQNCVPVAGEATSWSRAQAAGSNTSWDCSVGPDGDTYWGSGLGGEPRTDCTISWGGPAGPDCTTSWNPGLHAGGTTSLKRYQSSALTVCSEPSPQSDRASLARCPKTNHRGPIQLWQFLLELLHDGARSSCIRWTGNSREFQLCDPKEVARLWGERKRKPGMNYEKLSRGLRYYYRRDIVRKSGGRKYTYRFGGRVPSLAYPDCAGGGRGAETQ
In short: as §1

ELF3 = target: T10, ELF3 (Homo sapiens, UniProt P78545 1-371); conditions: protein: recombinant; tags: N-terminal GST; dsDNA, one strand shown
T10 sequence: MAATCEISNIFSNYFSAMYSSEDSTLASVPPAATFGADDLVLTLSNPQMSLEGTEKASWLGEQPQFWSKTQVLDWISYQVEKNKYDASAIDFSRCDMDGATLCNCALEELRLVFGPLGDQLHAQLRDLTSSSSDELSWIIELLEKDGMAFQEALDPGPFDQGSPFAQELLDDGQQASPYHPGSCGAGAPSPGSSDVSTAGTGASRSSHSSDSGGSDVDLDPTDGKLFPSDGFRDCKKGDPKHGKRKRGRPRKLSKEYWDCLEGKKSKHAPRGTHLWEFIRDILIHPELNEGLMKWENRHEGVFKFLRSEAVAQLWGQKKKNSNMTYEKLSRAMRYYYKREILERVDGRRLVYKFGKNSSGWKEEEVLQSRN
In short: as §1

CRX = CRX (Homo sapiens, UniProt O43186 1-299); conditions: protein: recombinant; tags: N-terminal GST; dsDNA, one strand shown
Chain of CRX (O43186 whole entry): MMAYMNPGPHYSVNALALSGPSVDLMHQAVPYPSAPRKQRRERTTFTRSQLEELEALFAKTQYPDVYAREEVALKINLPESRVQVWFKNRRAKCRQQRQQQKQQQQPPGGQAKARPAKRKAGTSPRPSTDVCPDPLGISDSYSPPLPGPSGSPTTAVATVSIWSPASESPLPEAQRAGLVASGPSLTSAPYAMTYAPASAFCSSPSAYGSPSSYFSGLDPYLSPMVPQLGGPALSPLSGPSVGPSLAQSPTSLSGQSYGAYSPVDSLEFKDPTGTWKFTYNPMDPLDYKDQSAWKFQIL
In short: as §1

ETV1 = ETV1 (Homo sapiens, UniProt P50549 1-477); conditions: protein: recombinant; tags: N-terminal GST; dsDNA, one strand shown
Chain of ETV1 (P50549 whole entry): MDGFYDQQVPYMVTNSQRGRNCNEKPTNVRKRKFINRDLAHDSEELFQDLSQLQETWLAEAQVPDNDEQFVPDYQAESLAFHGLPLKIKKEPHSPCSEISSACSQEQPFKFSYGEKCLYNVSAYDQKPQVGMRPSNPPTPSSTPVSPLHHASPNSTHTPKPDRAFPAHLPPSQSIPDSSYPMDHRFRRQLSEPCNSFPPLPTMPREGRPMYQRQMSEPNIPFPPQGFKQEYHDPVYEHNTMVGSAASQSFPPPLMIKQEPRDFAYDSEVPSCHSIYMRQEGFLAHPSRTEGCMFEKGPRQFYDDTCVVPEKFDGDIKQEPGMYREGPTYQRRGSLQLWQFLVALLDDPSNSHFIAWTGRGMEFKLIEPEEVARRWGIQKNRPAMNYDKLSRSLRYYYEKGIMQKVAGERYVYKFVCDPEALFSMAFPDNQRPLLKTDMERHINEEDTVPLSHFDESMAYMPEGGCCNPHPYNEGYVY
In short: as §1

## ATTAGG
FLI1
  binding signal: 1.06 fold enrichment (6-mer frequency, TF over GST control)
ELK1
  binding signal: 1.06 fold enrichment (6-mer frequency, TF over GST control)
GABPA
  binding signal: 1.1 fold enrichment (6-mer frequency, TF over GST control)
ERG
  binding signal: 1.05 fold enrichment (6-mer frequency, TF over GST control)
ELF1
  binding signal: 1.06 fold enrichment (6-mer frequency, TF over GST control)
EHF
  binding signal: 1.1 fold enrichment (6-mer frequency, TF over GST control)
SPI1
  binding signal: 1.07 fold enrichment (6-mer frequency, TF over GST control)
SPIB
  binding signal: 1.06 fold enrichment (6-mer frequency, TF over GST control)
ELK3
  binding signal: 1.1 fold enrichment (6-mer frequency, TF over GST control)
FEV
  binding signal: 1.01 fold enrichment (6-mer frequency, TF over GST control)
ETV5
  binding signal: 1.11 fold enrichment (6-mer frequency, TF over GST control)
HSF1
  binding signal: 1.57 fold enrichment (6-mer frequency, TF over GST control)
ELF4
  binding signal: 1.07 fold enrichment (6-mer frequency, TF over GST control)
ELK4
  binding signal: 1.06 fold enrichment (6-mer frequency, TF over GST control)
ETV2
  binding signal: 1.05 fold enrichment (6-mer frequency, TF over GST control)
ELF3
  binding signal: 1.04 fold enrichment (6-mer frequency, TF over GST control)
CRX
  binding signal: 2.38 fold enrichment (6-mer frequency, TF over GST control)
ETV1
  binding signal: 1.01 fold enrichment (6-mer frequency, TF over GST control)

## TAAAGA
FLI1
  binding signal: 1.11 fold enrichment (6-mer frequency, TF over GST control)
ELK1
  binding signal: 1.04 fold enrichment (6-mer frequency, TF over GST control)
GABPA
  binding signal: 1.14 fold enrichment (6-mer frequency, TF over GST control)
ERG
  binding signal: 1.14 fold enrichment (6-mer frequency, TF over GST control)
ELF1
  binding signal: 1.14 fold enrichment (6-mer frequency, TF over GST control)
EHF
  binding signal: 1.07 fold enrichment (6-mer frequency, TF over GST control)
SPI1
  binding signal: 1.12 fold enrichment (6-mer frequency, TF over GST control)
SPIB
  binding signal: 1.11 fold enrichment (6-mer frequency, TF over GST control)
ELK3
  binding signal: 1.07 fold enrichment (6-mer frequency, TF over GST control)
FEV
  binding signal: 1.09 fold enrichment (6-mer frequency, TF over GST control)
ETV5
  binding signal: 1.07 fold enrichment (6-mer frequency, TF over GST control)
HSF1
  binding signal: 1.56 fold enrichment (6-mer frequency, TF over GST control)
ELF4
  binding signal: 1.07 fold enrichment (6-mer frequency, TF over GST control)
ELK4
  binding signal: 1.11 fold enrichment (6-mer frequency, TF over GST control)
ETV2
  binding signal: 1.13 fold enrichment (6-mer frequency, TF over GST control)
ELF3
  binding signal: 1.2 fold enrichment (6-mer frequency, TF over GST control)
CRX
  binding signal: 1.85 fold enrichment (6-mer frequency, TF over GST control)
ETV1
  binding signal: 1.11 fold enrichment (6-mer frequency, TF over GST control)
